Measurements published in PubChem BioAssay AID540276 (National Center for Advancing Translational Sciences (NCATS), 2011).
Hit rate of the full screen: of about 300,000 compounds, about 5,400 (1.8%) were called active. Inconclusive results (about 28%) are left out. The sample holds actives, similar compounds and a random draw of the others, so the mix is not that of the screen. Values without a mark were called inactive. Calls come from the whole dose curve; tested in HEK293 cells.

experiment: qHTS for inhibitors of binding or entry into cells for Marburg Virus; settings: Marburg virus pseudotyped entry inhibition, cell reporter; series mostly up to 37.8 µM; activity change, negative = inhibition: at the top concentration
% is set by controls: 0 for no effect and ±100 for the full control effect; potency is the fitted concentration of half-maximal effect.

Structure (SMILES) | activity change, negative = inhibition | Potency
O=C(Nc1cc(S(=O)(=O)N2CCOCC2)ccc1N1CCOCC1)c1c(F)cccc1Cl | 3.28% | –
COc1ccc(C(=O)O)cc1S(=O)(=O)NC1CCN(Cc2ccccc2)CC1 | -1.19% | –
Cc1cc(C)nc(Nc2cc([N+](=O)[O-])ccc2C)n1 | -0.158% [at 46.1 µM] | –
Cc1ccc(NC(=O)CSC2=C(C#N)[C@H](c3ccc4c(c3)OCO4)CC(=O)N2)cc1C | -6.33% | –
COC(=O)CC=C[C@@H](C)[C@@H](C=NOC[C@H]1O[C@H](c2ccccc2)C=C[C@H]1Oc1ccc(OC)cc1)N[S+](=O)([O-])c1ccc(C)cc1 | 1.02% [at 14.2 µM] | –
CCN(CC(=O)Nc1ccc(OC)cc1)C(=O)c1ccc(=O)n(Cc2ccccc2)n1 | 15% | –
Cc1cc([N+](=O)[O-])c(=O)[nH]c1C | 19.3% | –
CCCC(=O)Nc1ccc(C(=O)N/N=C/c2ccc[nH]2)cc1 | – | 7.08 µM (active)
CN1CCN(C(=O)C(=O)c2cn(CC(=O)N3CCCC3)c3ccccc23)CC1 | -14.1% | –
O=C(N/N=C/c1ccoc1)c1ccc(Cl)cc1Cl | -2.57% [at 46.1 µM] | –
COc1cc(CN2CC(C)CC(C)C2)cc([N+](=O)[O-])c1O (stereo not drawn) | – | inactive
COc1ccc(NC(=O)NC(C)c2c(-n3cccc3)sc(C)c2C)cc1OC (stereo not drawn) | -7.63% [at 46.1 µM] | –
COc1cccc(NC(=O)CCc2nnc3ccc(N4CCC(C)CC4)nn23)c1 | -5.71% [at 46.1 µM] | –
Clc1ccc(CN2CCCCCC2)cc1Cl | 1.88% | –
CCOC(=O)N1CCC(N2Cc3cccc(C(=O)Nc4ccc(S(=O)(=O)N(CC)CC)cc4)c3C2=O)CC1 | 21.7% [at 46.1 µM] | –
NCCCCCC(=O)N/N=C/c1ccc2nccnc2c1 | – | 2.82 µM (active)
CN1CCN(C(=O)c2cnn(-c3ccccc3)c2NC(=O)c2ccc([N+](=O)[O-])cc2)CC1 | 12.4% [at 46.1 µM] | –
O=C(COc1ccc(Br)cc1F)NCC1(N2CCCCC2)CCCCC1 | – | 10 µM (active)
COc1cccc(-c2nc3cc(C)ccc3o2)c1 | – | 6.31 µM (active)
CC(=O)c1ccc(N2CCN(C(=O)CCc3ccccc3)CC2)cc1 | 27.7% | –
COc1ccc(C(=O)Nc2ccc(S(=O)(=O)NC(C)C)cc2)cc1 | -1.9% | –
COc1ccc(Cl)cc1NC(=O)c1cccc(N2C(=O)C3CC=CCC3C2=O)c1 (stereo not drawn) | -11.5% | –
CC(C)C1CCCCC1NC(=O)CN1C(=O)C2=C(CCCC2)C1=O (stereo not drawn) | -0.855% [at 46.1 µM] | –
O=C(NC1(C(F)(F)F)N=C(c2ccccc2)N(C2CCCCC2)C1=O)c1ccccc1F (stereo not drawn) | -21.3% [at 46.1 µM] | –
COc1cccc(CNC(=O)c2ccc3c(Cl)c4c(nc3c2)CCCC4)c1 | -21.5% [at 46.1 µM] | –
O=C(NC(Nc1nc2ccc([N+](=O)[O-])cc2s1)(C(F)(F)F)C(F)(F)F)c1ccccc1 | – | 0.517 µM (active)

Structure (SMILES) | activity change, negative = inhibition | Potency
COC1C(CO)OC(n2cnc3c(=S)nc(N)[nH]c32)C1O (stereo not drawn) | 21% | –
Cc1ccccc1CCNC(=O)C1CCC(=O)N(Cc2ccc(Cl)cc2)C1 (stereo not drawn) | 0.744% | –
CC(C)(C)CC(C)(C)NCC(O)COCCOc1ccc(Br)cc1 (stereo not drawn) | – | 4.61 µM (active)
Cn1c(SCC(=O)Nc2cccc(NC(=O)c3cccs3)c2)nnc1-c1ccncc1 | – | 12.6 µM (active)
Cc1nc(-c2ccc([N+](=O)[O-])cc2)c(-c2ccccc2)o1 | -2.14% | –
COC(=O)c1ccc(CNC(=O)c2ccc3oc(C(C)C)nc3c2)cc1 | 8.4% | –
CC1(C)Cc2c(cnn2-c2cccc(F)c2)C(NC(=O)c2cc[n+]([O-])cc2)C1 (stereo not drawn) | 0.0229% [at 46.1 µM] | –
O=C1CCCCC(=O)c2ccccc2N1 | 28.7% | –
OCCNc1nc2ccccc2n1-c1ncnc2sc3c(c12)CCC3 | – | 11.2 µM (active)
CCn1cc(CN2CCC(C(=O)Nc3cccc(-c4cccc(Cl)c4)c3)CC2)cn1 | – | 12.6 µM (active)
COCCN(CCOC)C(=S)Nc1ccccc1Cl | -0.33% [at 46.1 µM] | –
CC1CCCCC1NC(=O)c1cn(C)c2ccc(S(=O)(=O)N3CCOCC3)cc2c1=O (stereo not drawn) | 19% [at 46.1 µM] | –
C/C(Cl)=C\Cn1c(Nc2cccc(C)c2)nc2c1c(=O)n(C)c(=O)n2C | – | 11.6 µM (active)
COc1cc2c(cc1OC)CN(CC(=O)Nc1ccc(F)cc1)CC2 | -0.577% | –
O=C(OCCOCn1cc(Br)c(=O)[nH]c1=O)c1ccccc1 | -4.74% [at 46.1 µM] | –
COc1cc(C(=O)Nn2c(CC(C)C)nc3ccccc3c2=O)cc(OC)c1OC | -6.04% | –
C/C(=N\NC(=O)Cc1ccc(Cl)cc1)c1ccccn1 | – | 3.26 µM (active)
CCn1cc(C(=O)O)c(=O)c2c1N=C(C)CC2 | -24% | –
CCn1c(SCC(=O)Nc2ccc(Br)cc2)nc2sc3c(c2c1=O)CCN(C)C3 | -2.58% [at 46.1 µM] | –
c1ccc(-c2cn3cccnc3n2)cc1 | 17.4% | –
OC(COCCC12CC3CC(CC(C3)C1)C2)CN1CCCCC1 (stereo not drawn) | – | 2.91 µM (active)
Cc1ccc2nc(SCC(=O)N3CCN(c4ccccc4)CC3)nc(=O)n2c1 | 20.2% [at 46.1 µM] | –
O=C(NCc1cccnc1)c1cn(-c2ccccc2)nc1-c1cccs1 | -14.5% | –
O=C(CN(CC1CCCO1)C(=O)CNS(=O)(=O)c1ccc(Cl)cc1)NCc1ccccc1 (stereo not drawn) | -28.2% [at 46.1 µM] | –
COc1ccccc1NC(=O)C(C)OC(=O)c1ccc(-n2cnnn2)cc1 (stereo not drawn) | -12% [at 46.1 µM] | –
CC(C)(C)NC(=O)NC(=O)COC(=O)Cc1ccc(Cl)cc1Cl | -0.511% [at 46.1 µM] | –

Structure (SMILES) | activity change, negative = inhibition | Potency
C[C@]12CC[C@H](O)CC1=CCC1C2CC[C@@]2(C)C1CC[C@@H]2NC(=O)CCC(=O)O (stereo partly drawn) | 3.4% | –
COc1cc2[nH]c(=S)n(Cc3ccc(C)o3)c(=O)c2cc1OC | -7.92% | –
Cc1ccc(Nc2cc(C)nc3c(C)ccc([N+](=O)[O-])c23)cc1 | – | 11.2 µM (active)
Cc1nc2cc3c(cc2s1)OCO3 | 23.4% | –
CCN1CCc2c(C#N)c(NCc3ccccc3)nc(NCCO)c2C1 | -3.87% | –
CCn1nnc2cc(C(=O)Nc3ccc(C(=O)OC(C)C)cc3)ccc21 | -7.15% | –
Cc1cc(Nc2ccc(Cl)cc2)nc(N2CCOCC2)n1 | – | 7.94 µM (active)
COc1ccc(S(=O)(=O)NCc2cccnc2)cc1NC(=O)c1ccc(C)cc1 | 3.55% | –
CC(NC(=O)COC(=O)c1ccc2ccccc2n1)c1ccccc1 (stereo not drawn) | -0.241% | –
O=C(C1CC(=O)N(c2ccc(Br)cc2)C1)N1CCCC1 (stereo not drawn) | 1.98% | –
CCCc1cc(=O)[nH]c(SCC(=O)Nc2ccc(S(=O)(=O)N3CCCC3)cc2)n1 | -1.04% [at 46.1 µM] | –
CCC(=O)Oc1cccc(C(=O)Nc2ccc(-c3nnc(-c4ccco4)o3)cc2)c1 | -28.3% | –
CCOc1ccc(-c2nnc(-c3ccco3)o2)cc1 | – | 6.51 µM (active)
CC(C)(C)c1cc(C(=O)NN)n(Cc2ccc(Cl)cc2Cl)n1 | – | 11.2 µM (active)
COc1ccc(N(CC(=O)N2CCOCC2)S(=O)(=O)c2ccccc2)cc1Cl | 16.6% | –
O=C(c1ccco1)N1CCN(C(=S)Nc2cc(F)cc(F)c2)CC1 | -3.01% [at 46.1 µM] | –
Cc1cccc(C=CC(=O)c2ccc(Cl)cc2)c1 | -22.1% | –
Cn1c(=O)c2c(nc(NCCc3ccccc3)n2Cc2ccccc2Br)n(C)c1=O | 4.15% [at 46.1 µM] | –
Cc1noc(COc2ccccc2OCC(O)CNC(C)(C)C)n1 (stereo not drawn) | -7.5% | –
O=C(COC(=O)c1ccccc1C(=O)N1CCN(c2ccccc2)CC1)NCc1ccccc1 | -18.8% | –
Cc1cc(C(=O)NNC(=O)c2cccc(S(=O)(=O)N3CCOCC3)c2)c2ccccc2n1 | -20.8% [at 46.1 µM] | –
CN(C)CCn1c2c(c(SCC(=O)Nc3ccccc3C(F)(F)F)nc1=O)CCCC2 | 28.8% | –
CCCN(CC1CC1)C(=O)COC(=O)c1ccc(C)cc1O | -16.7% | –
CC(C(=O)c1ccc(-c2ccccc2)cc1)[n+]1cccc(Br)c1 (stereo not drawn) | -1.4% [at 46.1 µM] | –
CCc1nnc(NC(=O)C2CCN(C(=O)c3ccccc3C)CC2)s1 | 4.28% | –
CCOc1ccc(-n2c(SCC(=O)Nc3cc(C(=O)O)ccc3Cl)nc3ccccc3c2=O)cc1 | 21.7% [at 46.1 µM] | –

Structure (SMILES) | activity change, negative = inhibition | Potency
CC(NC(=O)c1ccccc1)C(=O)OCC(=O)Nc1cccc(S(=O)(=O)N2CCCC2)c1 (stereo not drawn) | -30.3% | –
CCOC(=O)C1(Cc2ccccc2C)CCCN(C(=O)c2ccc(COC)o2)C1 (stereo not drawn) | -28% | –
COc1ccc(-c2csc(NC(=O)c3ccc(N4C(=O)CCC4=O)cc3)n2)cc1OC | 3.07% [at 46.1 µM] | –
CS(=O)(=O)Nc1ccc(C2=NN(S(C)(=O)=O)C(c3cccs3)C2)cc1 (stereo not drawn) | 15.1% | –
Cc1ccc2[nH]c(=O)c(CC=C(Cl)Cl)c(C)c2c1 | 7.58% [at 46.1 µM] | –
CCOc1cc(C)c(S(=O)(=O)NCc2ccccn2)cc1C | -3.87% | –
CC(C)(C)S(=O)(=O)c1ccccc1-c1noc(-c2ccccc2)c1C(N)=O | 3.72% [at 46.1 µM] | –
O=C(CSc1nc2[nH]ncc2c(=O)n1-c1ccccc1)N1CCCc2ccccc21 | 4.12% | –
CCCCn1c(N)c(N(Cc2ccccc2OC)C(=O)COc2cc(C)ccc2Cl)c(=O)[nH]c1=O | -20.6% | –
Cc1nc2ccccc2c(C(=O)O)c1-c1ccccn1 | 17.2% [at 46.1 µM] | –
O=C1NC(=O)C(CCc2ccccc2)(c2ccccc2)N1 (stereo not drawn) | -23.1% | –
CCOc1ccccc1-c1nc(CN2CCC(C(=O)N3CCOCC3)CC2)c(C)o1 | -1.45% | –
CC1CN(CCOc2ccccc2[N+](=O)[O-])CC(C)O1 (stereo not drawn) | -16.6% [at 46.1 µM] | –
O=C(c1cnn(-c2ccc(Cl)cc2)c1)c1ccccc1O | – | 3.55 µM (active)
Cc1cc(C(F)(F)F)nc(SCC(=O)Nc2nccs2)n1 | -18.3% [at 46.1 µM] | –
CCCN(C(=O)CSc1nnc(N)s1)c1c(N)n(Cc2ccccc2)c(=O)[nH]c1=O | -6.1% | –
COc1ccccc1OCC(O)CN1CCOCC1 (stereo not drawn) | -0.819% | –
CN(CC(=O)Nc1ccc(C(N)=O)cc1)S(=O)(=O)c1ccc2c(c1)OCCO2 | 8.9% [at 46.1 µM] | –
CC(NC(=O)c1cccc(S(=O)(=O)N2CCc3ccccc3C2)c1)c1ccco1 (stereo not drawn) | -28.7% | –
COc1ccccc1NC(=O)CCC(=O)N1CC(C)Oc2ccc(C)cc21 (stereo not drawn) | -6.87% [at 46.1 µM] | –
COC(=O)C1=C(C)NC(=S)NC1c1ccc(OCC(=O)N2CC(C)OC(C)C2)c(OC)c1 (stereo not drawn) | -7.83% | –
Cc1ccc(NS(=O)(=O)c2cccs2)cc1S(=O)(=O)N1CCCCCC1 | – | 10 µM (active)
CCCn1c(NCc2ccccc2F)nc2ccccc21 | 8.16% [at 46.1 µM] | –
O=C(NCC(=O)N1CCN(c2ccccc2F)CC1)c1cccs1 | 29.6% | –
CC(C)(C)NCc1cc(Br)ccc1OC1CCCC1 | – | 23.1 µM (active)
